AHR activator: AHR activators, primary screen, cell-based, luminescence, luciferase reporter, human; AHR-responsive luciferase reporter cells; AID 2796, 2010; hit rate 2.5% among 320,000; activation, % at 5 µM; in the data active = activation above about 47%
Target sequence (P35869 whole entry, looked up): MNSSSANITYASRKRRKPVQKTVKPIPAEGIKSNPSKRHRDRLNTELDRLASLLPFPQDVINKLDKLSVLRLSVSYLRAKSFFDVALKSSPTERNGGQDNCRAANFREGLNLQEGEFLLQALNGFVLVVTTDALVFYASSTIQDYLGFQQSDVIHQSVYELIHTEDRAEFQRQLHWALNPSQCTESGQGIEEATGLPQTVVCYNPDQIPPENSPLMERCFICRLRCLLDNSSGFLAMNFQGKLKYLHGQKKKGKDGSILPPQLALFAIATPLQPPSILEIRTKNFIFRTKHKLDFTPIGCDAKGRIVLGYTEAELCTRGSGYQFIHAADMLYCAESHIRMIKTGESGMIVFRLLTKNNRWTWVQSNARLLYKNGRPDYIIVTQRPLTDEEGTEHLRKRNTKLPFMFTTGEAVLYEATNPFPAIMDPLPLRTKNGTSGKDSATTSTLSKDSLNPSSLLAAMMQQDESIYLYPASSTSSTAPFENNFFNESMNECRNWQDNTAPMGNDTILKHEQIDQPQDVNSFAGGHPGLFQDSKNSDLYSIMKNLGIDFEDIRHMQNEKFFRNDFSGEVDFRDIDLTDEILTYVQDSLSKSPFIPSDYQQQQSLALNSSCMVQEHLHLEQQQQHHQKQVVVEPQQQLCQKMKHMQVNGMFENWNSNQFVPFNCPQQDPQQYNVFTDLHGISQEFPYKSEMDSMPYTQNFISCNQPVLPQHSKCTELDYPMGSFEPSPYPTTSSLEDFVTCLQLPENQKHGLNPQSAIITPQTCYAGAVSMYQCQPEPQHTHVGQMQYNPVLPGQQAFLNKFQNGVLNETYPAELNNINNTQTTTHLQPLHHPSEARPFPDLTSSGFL
pCIP destab: p/CIP-EGFP fusion destabilizers, primary screen, fluorescence, F442A cells; Q05BA5; 16 h; decrease of EGFP signal, % at 10 µM; hit rate 0.01% among 290,000;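 active = EGFP signal decrease of at least 30% at 10 µM or well 3 SD below plate mean, unless failing retest; inactive = the rest, including hits failing retest or dose response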
Platelet DG rel: inhibitors of platelet dense granule secretion, primary screen, cell-based, MLPCN, human platelets. inhibition, %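 (compounds screened at 7.5 µM in platelet-rich plasma)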. AID 1663, 2009. human platelet-rich plasma, SFLLRN dense granule ATP release, luminescence. hit rate 0.22% among 300,000;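 active = mean replicate score, as percent of positive control, at or above 50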
HIF act: HIF pathway transcriptional activators, primary screen, cell-based, U2OS HRE-luciferase, luminescence; activation, % at 7.5 µM (by protocol); AID 1910, 2009; U2OS HRE-luciferase reporter; normalized: DMSO 0%, desferrioxamine 100%; hit rate 0.32% among 300,000;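 active = mean activation of at least 10% of the iron chelator positive control signal, with at least half of replicates also reaching 10%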
PolyA inh: polyadenylation inhibitors in yeast reporter cells, primary screen, luminescence, S. cerevisiae | S. cerevisiae SKY197-pL101 polyadenylation reporter, beta-gal luminescence; efflux-impaired pdr1/pdr3 knockout yeast; score 100 = 6 SD above DMSO | hit rate 0.02% among 300,000 | activity score, % at 12 µM;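 active = lowest replicate activity score at least 50, where 100 means six control SD above control mean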;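 also: yeast exposed to compound for 9 h at 30 °C; higher score means more reporter readthrough which indicates perturbed polyadenylation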
Numbers stand for hits. Rows were chosen to be rich in hits. Some 2.8% of all compounds tested hit in one or more screens of this group.

How did Cc1ccc(C(=O)NCCCn2ccnc2)cc1C do in these assays?
AHR activator: inactive; Platelet DG rel: inactive; HIF act: inactive; PolyA inh: inactive

How did COc1cc(CNC(C)c2ccccc2)cc(Cl)c1OCC(=O)Nc1ccccc1 (centres undefined) do in these assays?
AHR activator: inactive; pCIP destab: inactive; Platelet DG rel: inactive; HIF act: inactive; PolyA inh: inactive

Results for COc1cc2c(cc1NC(=O)COC(=O)CNC(=O)c1ccccc1)oc1ccccc12 ?
AHR activator: inactive; pCIP destab: inactive; Platelet DG rel: inactive; HIF act: inactive; PolyA inh: inactive

What do the screens show for `CCOc1ccc(NC(=O)COC(=O)c2cc([N+](=O)[O-])ccc2N2CCOCC2)cc1`?
AHR activator: inactive; Platelet DG rel: inactive; HIF act: inactive; PolyA inh: inactive

Results for O=C(Nc1ccc(O)c(-c2nc3ccccc3s2)c1)c1cccs1 ?
AHR activator: 74; pCIP destab: inactive; Platelet DG rel: inactive; HIF act: inactive; PolyA inh: inactive

Results for Cc1ccc(O)c(NC(=O)c2onc(C)c2Cl)c1 ?
AHR activator: 72; pCIP destab: inactive; Platelet DG rel: inactive; HIF act: inactive; PolyA inh: inactive

How did CCNCCNC(=O)c1c(O)c2cccc3c2n(c1=O)CCC3 do in these assays?
AHR activator: 60; pCIP destab: inactive; Platelet DG rel: inactive; HIF act: inactive; PolyA inh: inactive

What do the screens show for `COc1ccc2[nH]c(C(=O)Nc3ncc(C)cc3Br)cc2c1`?
AHR activator: inactive; pCIP destab: inactive; Platelet DG rel: inactive; HIF act: inactive; PolyA inh: inactive

Results for Cn1nccc1C(=O)Oc1cccc(/C=N/NC(=O)c2ccccc2O)c1 ?
AHR activator: 69; pCIP destab: inactive; Platelet DG rel: inactive; HIF act: inactive; PolyA inh: inactive

How did C/C(=N\Nc1ccc2nncn2n1)c1ccco1 do in these assays?
AHR activator: inactive; pCIP destab: inactive; Platelet DG rel: inactive; HIF act: inactive; PolyA inh: inactive

Results for Fc1ccc2cc(-c3ccsc3)ncc2c1 ?
AHR activator: 51

Results for CCCCN(C)CCNC(=O)Cn1ncc2c(=O)oc3ccc(C)cc3c21 ?
AHR activator: inactive; pCIP destab: inactive; Platelet DG rel: inactive; HIF act: inactive; PolyA inh: inactive

Results for CC(=O)Nc1cccc(-c2csc(Nc3ncccn3)n2)c1 ?
pCIP destab: inactive; Platelet DG rel: inactive; HIF act: inactive; PolyA inh: inactive

What do the screens show for `N/C(=N\c1nc2ccccc2o1)NC(=O)c1ccccc1NC(=O)c1ccccc1`?
AHR activator: 66; pCIP destab: inactive

How did Cc1sc2nc(SCc3nc(-c4ccccc4)no3)n(-c3ccccc3)c(=O)c2c1C do in these assays?
pCIP destab: inactive; Platelet DG rel: inactive; HIF act: inactive; PolyA inh: inactive

What do the screens show for `CCN(CC(=O)NCc1cccs1)C(=O)COc1ccc(C(C)=O)cc1`?
AHR activator: inactive

Results for COc1cc(NC(=O)C2CCCCC2)c(OC)cc1NC(=O)c1ccccc1 ?
AHR activator: 54; pCIP destab: inactive; Platelet DG rel: inactive; HIF act: inactive; PolyA inh: inactive

Results for COc1ccc2[nH]c(C(=O)Nc3ccc(F)cc3Br)cc2c1 ?
AHR activator: 50; pCIP destab: inactive; Platelet DG rel: inactive; HIF act: inactive; PolyA inh: inactive

Results for CCOC(=O)C1CCN(S(=O)(=O)c2cccc(-c3cn4cccc(C)c4n3)c2)CC1 ?
AHR activator: inactive; pCIP destab: inactive

How did Cc1cc(OC(C)C(=O)NCc2cccnc2)c2c(C)cc(=O)oc2c1 (centres undefined) do in these assays?
AHR activator: inactive; pCIP destab: inactive; Platelet DG rel: inactive; HIF act: inactive; PolyA inh: inactive

How did O=C(N/N=C/c1cn(-c2ccccc2)nc1-c1cc2ccccc2o1)c1c[nH]c2ccccc12 do in these assays?
AHR activator: 109; pCIP destab: inactive; Platelet DG rel: inactive; HIF act: inactive; PolyA inh: inactive

How did CCCNC(=O)C(=O)Nc1ccc(N(C)C)cc1 do in these assays?
AHR activator: 68; pCIP destab: inactive; Platelet DG rel: inactive; HIF act: inactive; PolyA inh: inactive

How did CC(=O)c1ccccc1NC(=O)COC(=O)/C(=C/c1ccccc1)n1nnnc1C do in these assays?
AHR activator: inactive; pCIP destab: inactive; Platelet DG rel: inactive; HIF act: inactive; PolyA inh: inactive

What do the screens show for `COc1cc2c(cc1NC(=O)C(C)Sc1cccc[n+]1[O-])oc1ccccc12` (centres undefined)?
AHR activator: 99.1; pCIP destab: inactive; Platelet DG rel: inactive; HIF act: inactive; PolyA inh: inactive

What do the screens show for `O=C(O)CC1(c2ccc(F)cc2)C2CC3CC(C2)CC1C3` (centres undefined)?
AHR activator: inactive; pCIP destab: inactive; Platelet DG rel: inactive; HIF act: inactive; PolyA inh: inactive

How did CCCCN(C(=O)c1cccc(S(=O)(=O)N2CC(C)OC(C)C2)c1)c1c(N)n(CC(C)C)c(=O)[nH]c1=O (centres undefined) do in these assays?
AHR activator: inactive; pCIP destab: inactive; Platelet DG rel: inactive; HIF act: inactive; PolyA inh: inactive

What do the screens show for `O=[N+]([O-])c1ccc(-c2nc(C(Cl)Cl)c3ccccc3n2)cc1`?
AHR activator: 75; pCIP destab: inactive; Platelet DG rel: inactive; HIF act: inactive; PolyA inh: inactive

What do the screens show for `O=C(N/N=C\c1c(O)ccc2ccccc12)c1ccc(O)cc1`?
AHR activator: inactive; pCIP destab: inactive; Platelet DG rel: inactive; HIF act: 34; PolyA inh: inactive

How did CC(CC(=O)NCCc1ccc(F)cc1)c1ccccc1 (centres undefined) do in these assays?
AHR activator: inactive; pCIP destab: inactive; Platelet DG rel: inactive; HIF act: inactive; PolyA inh: inconclusive

How did CN1c2ccccc2-c2nc3ccccc3n2C1c1cccs1 (centres undefined) do in these assays?
AHR activator: inactive; pCIP destab: inactive; Platelet DG rel: inactive; HIF act: inactive; PolyA inh: inactive

How did Nc1nc(-c2ccccc2)c(-c2ccccc2)s1 do in these assays?
AHR activator: inactive; pCIP destab: inactive; Platelet DG rel: inactive; HIF act: inactive; PolyA inh: inactive

Results for CC1(C)Cc2c(sc3nc(NCCN4CCOCC4)n4ncnc4c23)CO1 ?
AHR activator: inactive; pCIP destab: inactive; Platelet DG rel: 52; HIF act: inactive; PolyA inh: inactive

What do the screens show for `CC(C)(C)c1ccc(S(=O)(=O)N2CCNC(=O)C2)cc1`?
AHR activator: inactive

How did Nc1cc(Cl)nc(N/N=C/c2c(O)ccc3ccccc23)n1 do in these assays?
AHR activator: 55; pCIP destab: inactive; Platelet DG rel: inactive; HIF act: 13; PolyA inh: inactive

Results for CCCn1nnnc1COc1ccc(C(N)=O)cc1 ?
AHR activator: inactive; pCIP destab: inactive; Platelet DG rel: inactive; HIF act: inactive; PolyA inh: inactive
